Test results from PubChem BioAssay.

What follows are molecules tested on XIP peptide (Xip251-270) binding (assay: XIP fragment 251-270 binding compounds – biochemical, small-molecule microarray, fluorescence 635/667 nm, 0.1 µg/mL protein, primary screen (AID 1182)). Conditions: fluorescent protein binding, 635 nm, higher = more signal, called active from +8 up or from −8 down.

Composite z-score, inactive:
CC1(C)O[C@H]2OC([C@H](O)CON3C(=O)c4ccccc4C3=O)[C@H](O)[C@H]2O1 (stereo partly specified) -0.592, C=CC[C@@H]1C=C[C@H](ON=C2C[C@@H](O)[C@@H](O)[C@@H]3[C@@H]4C(=O)N(CC)C(=O)[C@@H]4CC[C@@H]23)[C@@H](CO)O1 -0.192, O=C1C2=CC[C@H]3C(=O)N(C[C@@H]4CCCO4)C(=O)[C@H]3[C@H]2[C@H](O)[C@@H]2O[C@H]12 -0.14, COc1cccc([C@H]2Oc3ccc(OC)cc3C(=NOCC[C@@H]3C=C[C@H](OC(C)=O)[C@@H](COC(C)=O)O3)[C@@H]2O)c1 0.451, CC(C)C(=O)N[C@H]1CCCN1C(=O)C=Cc1ccccc1 0.934, CC(CCC(=O)OC[C@H]1O[C@H](C#Cc2ccccc2)C=C[C@@H]1Oc1ccc(C)cc1)=NOC(C)CN1CCCc2nc(C)c(C)cc21 (stereo partly specified) 0.687, O=C1[C@H]2[C@H]3[C@H](O)[C@H](O)CC(=NOC[C@@H](O)COCc4ccco4)[C@@H]3CC[C@H]2C(=O)N1Cc1ccc2c(c1)OCO2 -0.0588, C#CCCCON=C1C[C@@H](O)[C@@H](O)[C@@H]2[C@@H]3C(=O)N(CC)C(=O)[C@@H]3CC[C@H]12 0.835, COc1ccc(O[C@H]2C=C[C@@H](c3ccccc3)O[C@@H]2CON=C(C)CCN2CCCc3nc(C)c(C)cc32)cc1 0.301, COc1ccc(COC(=O)NN=C2C[C@@H](O)[C@@H](O)[C@@H]3[C@@H]4C(=O)N(c5cccc(Oc6ccccc6)c5)C(=O)[C@@H]4CC[C@H]23)cc1 -0.538, CC(CCN1CCCc2nc(C)c(C)cc21)=NOC[C@@H](O)COCc1ccco1 4.43, C#CCCCON=C1C[C@@H](O)[C@@H](O)[C@@H]2[C@@H]3C(=O)N(C4CCCCC4)C(=O)[C@@H]3CC[C@@H]12 0.481, O=C1[C@H]2[C@H]3[C@H](O)[C@H](O)CC(=NO[C@@H]4O[C@H](CO)[C@@H](O)[C@H](O)[C@H]4O)[C@@H]3CC[C@H]2C(=O)N1C[C@@H]1CCCO1 0.357, CC(CCN1CCCc2nc(C)c(C)cc21)=NOC[C@@H](C)[C@H](OCc1ccccc1)C(C)C -0.563, C=CCOCC1CN2[C@@H](CC[C@@H](C)[C@@H]2c2ccc(Br)cc2)C(=O)O1 (stereo partly specified) 0.0364, CC(C)=NOC(C)CN1CCCCc2nc(C)c(C)cc21 (stereo unspecified) -0.203, CC(=O)OC[C@H]1O[C@H](CC=NOC[C@@H](O)[C@H]2O[C@@H]3OC(C)(C)O[C@@H]3[C@H]2O)C=C[C@@H]1OC(C)=O 0.232, C[C@@H]1CC[C@H]2C(=O)N3[C@@H](CC[C@@H](C)[C@@H]3c3ccc(Br)cc3)C(=O)N2[C@H]1c1ccc(Br)cc1 -0.22, CC(C)(C)N1C(=O)[C@H]2[C@H]3[C@H](O)[C@H](O)CC(=NNC(=O)OCc4ccccc4)[C@H]3CC[C@H]2C1=O -0.401, CCOC(=O)CCN1C(=O)[C@H]2[C@H]3[C@H](O)[C@H](O)CC(=NOCC=C(C)CCC=C(C)C)[C@H]3CC[C@H]2C1=O -0.322, CO[C@H]1COC(=O)[C@H](CCSC)NC(=O)CC=C[C@@H](C)[C@H](OC)COC(=O)[C@@H](OCc2ccccc2)C=C[C@@H]1C 2.65, CC(C)[C@@H](OCc1ccccc1)[C@H](C)C=NO[C@@H](C)c1cn([C@H](CO)Cc2ccccc2)nn1 0.334, O=C(NCCC[N+]1=CC=NC1c1ccccc1)N1CCCc2nc(-c3ccc(Br)cc3)ccc21 (stereo unspecified) 0.638, CCOC(=O)CCN1C(=O)[C@H]2[C@H]3[C@H](O)[C@H](O)CC(=O)[C@@H]3CC[C@H]2C1=O 0.0603, O=C1CCCC=C1C(O)c1ccc([N+](=O)[O-])cc1 (stereo unspecified) -0.542, COC(=O)[C@H](C)NC(=O)CCC1CC(OC(=O)NCCc2ccc(F)cc2)CC2(CCCC(COC(=O)NCCOc3ccccc3)O2)O1 (stereo partly specified) 2.99, CC#CCOCCC=C1c2ccccc2[C@@H](OC)[C@@H]1C 0.772, Cc1ccc2[nH]c3nc(CCCn4ccnc4-c4ccccc4)nnc3c2c1 -0.0582, COc1ccc(COC(=O)NN=C2C[C@@H](O)[C@@H](O)[C@@H]3[C@@H]4C(=O)N(Cc5ccc6c(c5)OCO6)C(=O)[C@@H]4CC[C@H]23)cc1 0.369, CCOC(=O)[C@H](Cc1ccccc1)NC(=O)CCC1CC(OC(=O)NCc2cccc3ccccc23)CC2(CCCC(COC(=O)NCc3ccc4c(c3)OCO4)O2)O1 (stereo partly specified) -0.322, CC(=O)OC[C@H]1O[C@H](CC=NOC(C)CN2CCCc3nc(C)c(C)cc32)C=C[C@@H]1OC(C)=O (stereo partly specified) 1.29, O=C1[C@H]2[C@H]3[C@H](O)[C@H](O)CC(=NO[C@@H]4O[C@H](CO)[C@@H](O)[C@H](O)[C@H]4O)[C@H]3CC[C@H]2C(=O)N1C[C@@H]1CCCO1 -0.48, C#CCCCON=C1C[C@@H](O)[C@@H](O)[C@@H]2[C@@H]3C(=O)N(C[C@@H]4CCCO4)C(=O)[C@@H]3CC[C@@H]12 0.141, CCN1C(=O)[C@H]2[C@H]3[C@H](O)[C@H](O)CC(=NOCC[C@@H]4C=C[C@H](OC(C)=O)[C@@H](COC(C)=O)O4)[C@@H]3CC[C@H]2C1=O 0.607, CC(=O)OC[C@H]1O[C@@H](ON=C(C)CCC(=O)OC[C@H]2O[C@H](C#Cc3ccccc3)C=C[C@@H]2Oc2ccc(C)cc2)[C@H](OC(C)=O)[C@@H](OC(C)=O)[C@@H]1OC(C)=O 0.0771, CO[C@H]1C[C@@H]2C[C@H](O)CC(CC(=O)O[C@@H](C=CCC(C)C)C[C@@H]3CC[C@H](C)[C@@H](C1)O3)O2 -0.199
